In all, about 330,000 compounds went through this assay and about 10,000 (3%) were called active. Only a selection was taken, and actives are over-represented in it overall. Unmarked numbers belong to inactive results.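 Rule for the calls: active = inhibition of at least 50% at 8 µM in the primary screen; inactive = the rest.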

For this experiment, the target named is Protein Mdm4 (Homo sapiens) + E3 ubiquitin-protein ligase Mdm2 (Homo sapiens) (UniProt O15151+Q00987). The experiment in a line: disruptors of Mdm2/MdmX RING complex – cell-based, luminescence, split luciferase, SaOS-2, uHTS, primary screen (AID 485346). The conditions noted are these: SaOS-2 split-luciferase Mdm2/MdmX complementation, at 8 µM, stronger effect = higher value.
Protein Mdm4 (Homo sapiens) + E3 ubiquitin-protein ligase Mdm2 (Homo sapiens), sequence (O15151 whole entry, looked up): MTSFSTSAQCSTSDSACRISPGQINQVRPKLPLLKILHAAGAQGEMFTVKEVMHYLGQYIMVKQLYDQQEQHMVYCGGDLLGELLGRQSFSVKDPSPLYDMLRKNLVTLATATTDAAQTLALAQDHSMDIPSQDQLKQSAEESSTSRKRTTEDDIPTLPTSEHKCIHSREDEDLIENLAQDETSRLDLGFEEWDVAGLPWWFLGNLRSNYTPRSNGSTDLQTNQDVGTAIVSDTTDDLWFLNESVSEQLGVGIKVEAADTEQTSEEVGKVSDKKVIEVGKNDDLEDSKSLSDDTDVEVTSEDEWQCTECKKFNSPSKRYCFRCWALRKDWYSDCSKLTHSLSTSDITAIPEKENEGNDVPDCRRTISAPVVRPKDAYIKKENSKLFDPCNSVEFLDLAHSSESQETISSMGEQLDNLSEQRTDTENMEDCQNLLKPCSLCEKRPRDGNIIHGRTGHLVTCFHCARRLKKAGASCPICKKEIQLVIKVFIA
Protein Mdm4 (Homo sapiens) + E3 ubiquitin-protein ligase Mdm2 (Homo sapiens), sequence (Q00987 whole entry, looked up): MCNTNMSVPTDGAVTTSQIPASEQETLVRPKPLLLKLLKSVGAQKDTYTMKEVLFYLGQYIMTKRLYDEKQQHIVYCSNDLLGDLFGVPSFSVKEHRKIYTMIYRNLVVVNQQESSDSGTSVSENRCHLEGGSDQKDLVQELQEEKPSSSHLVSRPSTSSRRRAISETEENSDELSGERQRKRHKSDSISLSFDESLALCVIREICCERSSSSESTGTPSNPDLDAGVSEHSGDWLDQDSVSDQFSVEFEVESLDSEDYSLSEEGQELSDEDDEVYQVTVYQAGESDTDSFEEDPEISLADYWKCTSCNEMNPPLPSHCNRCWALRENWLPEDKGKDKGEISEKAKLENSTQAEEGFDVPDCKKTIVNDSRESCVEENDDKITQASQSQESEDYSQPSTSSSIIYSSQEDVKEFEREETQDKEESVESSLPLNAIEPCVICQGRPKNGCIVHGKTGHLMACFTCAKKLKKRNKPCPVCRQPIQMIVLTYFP
A word on the inhibition: it is the drop in the measured response relative to a control, in per cent. In the case of `CCNC(=O)COc1cc(C)c(Br)c(C)c1`, the inhibition was 15.7%.

For the compound `CCc1ccc(N(CC)c2ncnc3nc[nH]c23)cc1`, the inhibition is 63% (active).

Turning to `Cc1ccc(CNC(=O)c2cc(-c3ccccc3C)n(CC3CC(c4cccc([N+](=O)[O-])c4)=NO3)n2)cc1` (stereo not given), the inhibition is 26.5%.

`CNC[C@H](CC1CCCCC1)NC[C@H](NCCC1CCCC1)[C@H](C)O`: the inhibition is 99.7% (active).

In the case of `CCN1C(=S)N[C@@H](CCc2ccccc2)[C@H](C(=O)OC)[C@H]1C`, the inhibition is 6.92%.

Turning to `COc1ccccc1C(=O)NN1C(=O)C2C3C=CC(O3)C2C1=O` (stereo not given), the inhibition was 14.8%.

Take `COCCn1cnc2c1c(=O)n(Cc1ccc(Br)cc1)c(=O)n2Cc1ccccc1`: the inhibition was 31.5%.

Consider `CC(C)(C)OC(=O)Nc1ccc([C@@H](NC(=O)OC(C)(C)C)C(=O)OC(C)(C)C)cc1`, for which the inhibition is 2.33%.

On to `Cc1ccc2[nH]c(=O)c(CC(=O)O)c(-c3ccccc3)c2c1`, for which the inhibition is 22%.

As for `Cn1nc(-c2ccccc2)c(CSc2cccc(Cl)c2)c1Cl`, the inhibition was 50.5% (active).

For `COc1cc(/C=N/NC(=O)c2cc(-c3ccccc3C)nc3ccccc23)cc(OC)c1O`, the inhibition was -4.47%.

In the case of `O=C(NCCC1=CCCCC1)c1ccc(-n2cncn2)cc1`, the inhibition was -91.1%.

Regarding `COC(=O)c1sccc1NC(=S)Nc1ccc(C)cc1`, the inhibition is -1.32%.

As for `COc1ccc(CNC(=O)COC(=O)c2c(C)nn(-c3ccccc3)c2C)cc1OC`, the inhibition is -1.13%.

In the case of `COC(=O)CN1C(=O)[C@H]2[C@@H](/C=C/c3ccccc3)N3C(=O)CN(CC4CC4)C(=O)[C@@]3(Cc3ccccc3)[C@H]2C1=O`, the inhibition was -8.09%.

Regarding `CCc1ccc(NC(=O)C(C)OC(=O)/C=C/c2cccc([N+](=O)[O-])c2)cc1` (stereo not given), the inhibition is -11%.

In the case of `COC(=O)C1C(=O)NCC1c1ccc(C)cc1` (stereo not given), the inhibition is 13%.

`CN(C(=O)CSc1cccc[n+]1[O-])C1CCCCC1`: the inhibition was 20.9%.

Take `CCN(CC)c1ccc(/C=N/NC(=O)c2cnccn2)c(O)c1`: the inhibition was 72.8% (active).

Consider `CCCC(O)(CCC)C(=O)NN(C(=O)CCl)c1cccc(C)c1`, for which the inhibition is 94% (active).

Take `COc1ccc(C/C(N)=N/OC(=O)c2ccco2)cc1OC`: the inhibition was 6.65%.

As for `COc1ccc(Oc2cn[nH]c2-c2ccc(OC)cc2O)cc1`, the inhibition is 14.4%.

As to `CC(=O)Nc1ccc(NC(=O)C(C)OC(=O)c2ccccc2C(=O)c2ccc(Cl)c([N+](=O)[O-])c2)cc1` (stereo not given), the inhibition was 98.6% (active).

On to `CCOc1cc2[nH]c(=S)n(Cc3ccc(C(=O)NCCOC)cc3)c(=O)c2cc1OCC`, for which the inhibition was 19.2%.

`Nc1nnc2c(C(F)(F)F)nc3ccccc3n12`: the inhibition is -2.03%.

These data come from PubChem BioAssay AID485346 (Sanford-Burnham Center for Chemical Genomics, 2010).
